Measurements as given in the supplement of paper PMC7411640.
Counter-ions that a name gives are not always drawn.

Tested on: MDA-MB-468
Test: phospho-S6 immunofluorescence (DAPI-normalised), per-plate z-score; higher = higher phospho-S6 signal (less pathway suppression)
Conditions: 24 h
Procedure: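 GPCR-targeted compound library (MedChemExpress HY-L006) tested on MDA-MB-468 PTEN-null TNBC cells in 384-well plates at 0.1, 1 or 10 uM, combined with vehicle, GDC0941 450 nM or lapatinib 1 uM, for 24 h. Phospho-S6 (S240/244) immunofluorescence normalised to DAPI and expressed as a per-plate z-score; values are the mean of biological triplicates.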

Row | Compound | phospho-S6 immunofluorescence (z-score) (co-treatment: GDC0941 450 nM) | phospho-S6 immunofluorescence (z-score) (co-treatment: lapatinib 1 uM) | phospho-S6 immunofluorescence (z-score) (co-treatment: vehicle)
1 | CN1[C@@H]2CC[C@H]1C[C@@H](OC(=O)C(CO)c1ccccc1)C2 (some centres undefined) [Atropine (sulfate monohydrate)] (compound 10 µM) | -1.09 | -0.18 | -0.82
2 | Cc1cccc(C)c1NC1=NCCCS1 [Xylazine (hydrochloride)] (compound 10 µM) | 0.73 | 0.79 | 0.89
3 | CCN(CCCCO)C(C)Cc1ccc(O)cc1 (centres undefined) [O-desmethyl Mebeverine alcohol (hydrochloride)] (compound 10 µM) | -0.73 | -0.03 | -0.64
4 | CN1CCC(C(=O)c2cccc(NC(=O)c3c(F)cc(F)cc3F)n2)CC1 [Lasmiditan (hydrochloride)] (compound 10 µM) | -2.08 | -3.95 | -0.09
5 | Cc1ccc2c(c1)C1(CCN(CCc3nc(-c4ccccc4)oc3C)CC1)OC(=O)N2 (compound 10 µM) | 0.56 | 0.85 | 0.89
6 | CN1C[C@H](C(=O)N[C@]2(C)O[C@@]3(O)[C@@H]4CCCN4C(=O)[C@H](Cc4ccccc4)N3C2=O)C[C@@H]2c3cccc4[nH]cc(c34)C[C@H]21 [Dihydroergotamine (mesylate)] (compound 10 µM) | 1.05 | 0 | 0.86
7 | O=Cc1cn(Cc2ccc(Cl)cc2)c2ccccc12 [Oncrasin-1] (compound 10 µM) | -3.49 | -7.38 | -9.12
8 | CN(C)C(=O)Oc1cc(OC(=O)N(C)C)cc(C(O)CNC(C)(C)C)c1 (centres undefined) [Bambuterol (hydrochloride)] (compound 10 µM) | -0.5 | 0.49 | -0.4
9 | O=C1Nc2ccccc2C2(CCN(CCc3ccc(C(F)(F)F)cc3)CC2)O1 (compound 10 µM) | -3.3 | -4.41 | -4.38
10 | Cc1c(C(=O)c2cccc3ccccc23)c2cccc3c2n1[C@H](CN1CCOCC1)CO3 [WIN 55,212-2 (Mesylate)] (compound 10 µM) | -2.24 | -0.84 | -3.25
11 | CSCC[C@H](NC(=O)[C@H](Cc1ccccc1)NC(=O)CNC(=O)CNC(=O)[C@@H](N)Cc1ccc(O)cc1)C(=O)O (compound 10 µM) | -0.41 | -0.12 | -0.05
12 | CC(C)C[C@H]1C(=O)N2CCC[C@H]2[C@]2(O)O[C@](NC(=O)[C@@H]3C=C4c5cccc6[nH]c(Br)c(c56)C[C@H]4N(C)C3)(C(C)C)C(=O)N12 [Bromocriptine (mesylate)] (compound 10 µM) | -3.83 | -3.57 | -1.61
13 | Cc1ncc(CN2CC=C(c3ccccc3)CC2)c(N)n1 [Ro 10-5824 (dihydrochloride)] (compound 10 µM) | -1.36 | -1.65 | 0.42
14 | O=C1CCC[C@@H]2[C@H]3CCCN4CCC[C@@H](CN12)[C@@H]34 [Matrine] (compound 10 µM) | -0.52 | -0.53 | -0.24
15 | CO[C@]12C[C@@H](COC(=O)c3cncc(Br)c3)CN(C)[C@@H]1Cc1cn(C)c3cccc2c13 [Nicergoline] (compound 10 µM) | 0.57 | -0.56 | -0.38
16 | CNCC(O)c1ccc(O)cc1 (centres undefined) [Synephrine (hydrochloride)] (compound 10 µM) | 1.02 | 0.35 | 0.24
17 | Cc1cccc([C@H](C)c2c[nH]cn2)c1C [Dexmedetomidine (hydrochloride)] (compound 10 µM) | 0.32 | 0.38 | 1.08
18 | CCC1(c2cccc(O)c2)CCCCN(C)C1 (centres undefined) [Meptazinol (hydrochloride)] (compound 10 µM) | 0.48 | 0.25 | 0.11
19 | CN1CCC2=C(C1)c1ccccc1Cc1ccccc12 [Setiptiline (maleate)] (compound 10 µM) | -0.68 | -1.28 | -1.11
20 | COC(=O)C1=CCCN(C)C1 [Arecoline (hydrobromide)] (compound 10 µM) | 0.22 | 0.44 | 0.56
21 | COc1ccc2c(c1OC)CN1CCc3cc4c(cc3C1C2)OCO4 (centres undefined) [Tetrahydroberberine] (compound 10 µM) | -0.04 | -1.09 | -0.52
22 | C[C@H]1CNCCc2ccc(Cl)cc21 [Lorcaserin (Hydrochloride)] (compound 10 µM) | -1 | -0.25 | -0.95
23 | CN1[C@@H]2CC(O)C[C@H]1[C@@H]1O[C@@H]12 (some centres undefined) [Scopine (hydrochloride)] (compound 10 µM) | 1.05 | 0.28 | -1.09
